Pf Dd2 growth – Plasmodium falciparum Dd2 growth inhibition; P. falciparum Dd2 growth, SYBR Green, 72 h; Potency, µM (titrated, usually from 28.9 µM), for inactives: at the top dose activity, negative = inhibition, hits mostly inhibitors; 4.3% of 120,000 active; active = well fitted inhibition curve with a large enough effect;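 note: plate controls were DMSO vehicle for no effect and reference drug for full effect; nearly all actives have a fitted effect of over 65% in size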
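Readout: SYBR Green fluorescence, 485 nm excitation, 535 nm emission, after ~16 h lysis at 37C. Before that, Dd2-infected red cells (2.5% hematocrit) grew 72 h with compound, 29 uM top final concentration.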
An asterisk follows results filed as active; i = inactive; [ ] = dose if it differs, or a comment. Shown is part of a subset that was picked to be rich in hits. Potency is the fitted concentration of half-maximal effect.

SMILES	Pf Dd2 growth
CC1=C[C@@H](CO)[C@H](C(C)C)C[C@H]1Cc1nnc(-c2cccnc2)o1	i
COCCNC(=O)C(NC(=O)c1ccccc1Cl)C1CCN(C(=O)c2ccc(OC)cc2)CC1 (stereo not drawn)	-14%
COc1ccc(-c2nn(C)c3sc(C(=O)N4CCN(c5cccc(Cl)c5)CC4)cc23)cc1OC	-16%
Cc1nn2c(c1-c1ccccc1Oc1ccccc1)N(C(=O)C1CCC1)CCC2	-2%[44.1 µM]
Cc1ccc2c(CN3CCN(c4ccc(Cl)cc4)CC3)cc(=O)oc2c1	-9%
COc1cccc(CCC(=O)N2CCCC(CO)(CC3CC3)C2)c1 (stereo not drawn)	-5%
CCOc1ccc(CN2C(=O)c3ccccc3Sc3ccc(C(=O)NCc4ccco4)cc32)cc1	5µM*
CNc1nc(NCCC2CN(c3cnn(C)c(=O)c3)CCO2)ncc1F (stereo not drawn)	1%
CNC(=O)[C@@H]1C[C@@H](n2cc(C(C)(C)NC(=O)CC3CCCC3)nn2)CN1	-10%
COC(=O)c1ccc2nc(C[C@@H]3C[C@@H](C(C)C)[C@H](CNC(=O)c4cccnc4)C=C3C)[nH]c2c1	7.9µM*
Cc1ncc(C(=O)NC(c2ccccc2)c2nnc(N)s2)c(=O)[nH]1 (stereo not drawn)	-1%
Cc1ccc(Cn2cc(C(=O)c3ccc4c(c3)OCO4)c(=O)c3cc(C)ccc32)cc1	10µM*
COC(=O)c1ccc(OCC2c3cc(OC)c(OC)cc3CCN2C(=O)Cc2ccc(OC)cc2)cc1 (stereo not drawn)	10µM*
Cc1ccc(C)c(Nc2nn3c(=O)c4ccc(C(=O)NCc5ccccc5)cc4nc3s2)c1	-11%
CC(C)CNC(=O)C(NC(=O)c1ccccc1Cl)C1CCN(C(=O)c2ccc(Cl)cc2)CC1 (stereo not drawn)	i
CCOC(=O)N1CCC(c2nnc(CN3CCCCCC3)n2C)CC1	7%
O=C(Nc1ccc(F)c(Cl)c1)C1CCc2sc(C(=O)N3CCOCC3)cc2C1 (stereo not drawn)	i
O=C(O)c1cccc2c1CCN2C(=O)c1ccc(F)cc1	8%
Cc1nnc(N2CCC(C(=O)NC3CCCCC3)CC2)c2nn(-c3ccc(Cl)cc3)c(C)c12	12%
COc1cccc(CNC(=O)C(=O)Nc2ccc3nc4n(c(=O)c3c2)CCCCC4)c1	-9%
COc1cccc(-c2ccc(CN3C4CCC3CN(C(=O)Nc3ccccc3F)C4)cc2)c1	i
c1ccc(-n2cc(CN3CCCCC3c3ccccn3)nn2)cc1 (stereo not drawn)	-11%
O=C(NC[C@H]1OC[C@@H](NC2CCC2)[C@@H]1O)C1CCCC1	i
COc1ccc2c(c1)-c1nc(NC(=O)c3ccc(C)cc3)sc1CC2	11µM*
CCOc1ccc(C2C(C(=O)Nc3ccccc3OC)=C(C)Nc3c(C(=O)Nc4cccc(C)c4)cnn32)cc1 (stereo not drawn)	4µM*
SMILES	Pf Dd2 growth
CN(Cc1cccc(CCN)c1)Cc1cnn(-c2ccc(F)cc2)c1	10µM*
COC(=O)CCC(=O)N1CCCC(CCc2c(F)cccc2F)C1 (stereo not drawn)	-8%
Cc1ccc(C)c(N2CCN(S(=O)(=O)c3ccc4[nH]c5c(c4c3)CCCCC5)CC2)c1	8.9µM*
Cc1ccc2nc(C3CCN(Cc4cccc(Cl)c4)CC3)[nH]c(=O)c2c1	1%
O=C(Cn1ncc2c3ccccc3n(Cc3ccccc3)c2c1=O)N1CCCCCC1	3%
COc1ccccc1NC(=O)N1CCc2cc(OC)c(OC)cc2C1CNC(C)=O (stereo not drawn)	9%
COc1ccccc1C(=O)N1CCCn2nc(C)c(-c3ccccc3-c3ccccc3)c21	-17%[44.1 µM]
CCCc1ccc2oc(C(=O)N(C)CCC3CCCCO3)c(C)c2c1 (stereo not drawn)	10µM*
COCCNC(=O)C[C@@H]1C[C@H]2O[C@H](CNCc3cnccc3Cl)[C@@H](O)[C@H]2O1	-23%[44.1 µM]
CCC1c2nccn2CCCN1C(=O)CCn1nc(C)cc1C (stereo not drawn)	17%
COCCCNC(=O)N1CCCCCCN(C)C(=O)[C@@H]2CCC[C@@H]21	39%
CCc1ccc(S(=O)(=O)N2CC(F)(F)C[C@H]2c2nnc(C)o2)cc1	18%
COc1ccccc1NC(=O)CC1CCCN(c2cn[nH]c(=O)c2)C1 (stereo not drawn)	24%
COCc1nncn1C1CCN(C(=O)c2cc(F)cc(F)c2)CC1	6%
Cc1ccc(-c2[nH]ncc2CN)cc1	-24%
CCOc1ccc(Nc2c(S(=O)(=O)c3ccc(C)cc3)cnc3ccccc23)cc1	-14%
O=C(NCC1CCN(Cc2cccc(F)c2)CC1)c1cc2ccc3cccnc3c2[nH]1	7.1µM*
CCn1cc(C(=O)NCCc2ccccc2)c(=O)c2cc(S(=O)(=O)N(C)C3CCCCC3)ccc21	-7%
CCOC(=O)c1cccc(NC(=O)CCn2nc(C)c3c(C)n(-c4ccccc4)nc3c2=O)c1	2.5µM*
CCc1cn(C[C@H](NC2CCOCC2)C(=O)O)c(=O)[nH]c1=O	14%[44.1 µM]
O=S(=O)(c1cccc(Cl)c1)c1nnn2c1nc(NCc1ccc3c(c1)OCO3)c1sccc12	-11%
CNC(=O)[C@H]1C[C@H](Oc2ccccc2)CN1Cc1ccc(OC(F)(F)F)cc1	i
CC(=O)N1CCCC(c2[nH]ccc2C(=O)NCCCn2cccn2)C1 (stereo not drawn)	12%
COc1cccc(CCC(=O)N(C)C2CCc3nn(CC4CC4)c(=O)n3CC2)c1 (stereo not drawn)	8%
COc1ccc(CNc2cc3c(cn2)CN(C)CCN3C)cc1OC	i
SMILES	Pf Dd2 growth
COCc1cc(=O)n(CC(=O)Nc2cccc(Br)c2)c(N2CCOCC2)n1	-14%
CC(C)NC(=O)Nc1ccc([C@H]2OCC(=O)N(CCN)[C@@H]2CO)cc1	15%[44.1 µM]
CCc1cc(N2CCC(NCCc3cccc(Cl)c3)CC2)nc(C)n1	11µM*
CCn1ccc2oc(C)c(C(=O)NCc3ccccc3Cl)c2c1=O	-7%
CCS(=O)(=O)c1ncc(N(Cc2ccco2)Cc2sccc2C)c(C(=O)Nc2cc(C)ccc2C)n1	5.6µM*
O=C1Nc2ccc(-c3ccc4c(c3)OCO4)cc2C(=O)N2CCN(C(=O)c3cccs3)C[C@@H]12	13µM*
O=C(CN1C(=O)C2(SCC(=O)N2c2ccccc2)c2ccccc21)NCc1ccccc1 (stereo not drawn)	-14%
COc1ccc(C2Cn3nnc(-c4nc(-c5ccc(F)cc5)no4)c3CO2)cc1 (stereo not drawn)	i
COc1ccc(CN2Cc3[nH]cnc3C[C@H]2c2nc(-c3ccccn3)no2)cc1	-3%[44.1 µM]
CCCc1cc(C(=O)N2CCC(=O)N(Cc3ccccc3)C(CC)C2)ccn1 (stereo not drawn)	-15%
COc1cccc(N2CCN(C(=O)Cn3c(-c4cccs4)cc4ccccc43)CC2)c1	-16%
COc1ccccc1C(=O)N[C@@H]1CN(Cc2ccncc2)C[C@H]1CN(C)C	-21%
Cn1ccnc1CN1CCNc2cc(Nc3ccccc3)ncc2C1	i
NC(=O)[C@@H](Cc1c[nH]c2ccccc12)NC(=O)[C@H]1CN(C(=O)C2CCNCC2)CCN1C(=O)C1CCNCC1	5%
CCC(=O)N1CCN(c2nc3c(s2)CC(C(=O)NCc2cccc(OC)c2)CC3)CC1 (stereo not drawn)	-4%
CN(C)c1nc2c(c(=O)[nH]1)CCN(Cc1ccccc1F)CC2	i[5.79 µM]
